Measured values published in PubChem BioAssay (EPA / NIEHS).
Inconclusive results are not listed. Activity calls are given as the source filed them. Rule for the calls: active = hit-call score of the fitted dose curve at least 0.9, where 1 is the maximum; inconclusive = response in the unintended direction; inactive = score below 0.9.

What was measured:
[1] = IUF_NPC1_cytotoxicity_72hr: Cytotoxicity Assessment at 72 hours in the Leibniz Research Institute for Environmental Medicine (IUF) Neural Progenitor Cell Proliferation Assay (NPC1) (AID 2284332);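 note: rising LDH signal means more cytotoxicity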
Procedure, shortened: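 Membrane-integrity loss is scored from LDH released into the medium, detected as resorufin fluorescence, with activity fitted upward relative to baseline. Test material stays on human fetal-derived progenitor spheres for 72 h.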

[2] = CCTE_Mundy_HCI_iCellGluta_NOG_NeuronCount: CCTE's Neurite Outgrowth Assay in iCellGluta cells for Neuron Count, Mundy Lab (AID 2284340);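 note: cells fixed about 48 h after compound addition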
Procedure, shortened: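 Neuron count read by automated high-content imaging of Hoechst 33342 and betaIII-tubulin/Alexa Fluor-488 labelling in human iPSC glutamatergic neurons. Activity fitted relative to DMSO.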

[3] = CCTE_Mundy_HCI_iCellGluta_NOG_NeuriteCount: CCTE's Neurite Outgrowth Assay in iCellGluta cells for Neurite Count, Mundy Lab (AID 2284342);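 note: chemical exposure about 48 hours starting 2 hours after plating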
SERPINA7 (gene 6906) = test: CCTE_GLTED_hTBG: CCTE's human Thyroxine-binding Globulin (TBG) Inhibition Assay, Great Lakes Toxicology and Ecology Division (GLTED) Lab (AID 2284343);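 note: active chemicals lower fluorescence versus DMSO baseline by displacing probe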
Procedure, shortened: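 Human thyroxine-binding globulin was exposed to each chemical for 2 hours, during which the ANSA probe could be displaced. Fluorescence was then measured at 380/475 nm, and loss of signal was analysed relative to DMSO.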

[4] = VALA_TUBIPS_Antagonist_CellCount: Viability Assessment in the VALA Sciences human iPS-derived Endothelial Tubule Formation (TUBIPS) Antagonism Assay (AID 2284335)
[5] = VALA_TUBHUV_Agonist_TubuleLength: VALA Sciences human Umbilical Vein Endothelial Tubule Formation (TUBHUV) Agonism Assay (AID 2284337)
Description: VALA_TUBHUV_Agonist is a cell-based, multiplexed assay that uses human umbilical vein endothelial cells (HUVEC). Measurements were taken 72 hours after chemical dosing in a 96-well plate.VALA_TUBHUV_Agonist_TubuleLength is the one of two assay components measured from the VALA_TUBHUV_Agonist assay. It is designed to make measurements of tubulogenesis, a form of morphology reporter, as detected with fluorescence intensity signals by HCS Fluorescent Imaging technology. This VALA_TUBHUV1 assay was designed to detect chemical activation of tubulogenesis, i.e. agonism.Data from the assay component VALA_TUBHUV_Agonist_TubuleLength was analyzed at the endpoint, VALA_TUBHUV_Agonist_TubuleLength, in the positive analysis fitting direction relative to DMSO as the negative control and baseline of activity. Using a type of morphology reporter, gain-of-signal activity can be used to understand developmental effects. To generalize the intended target to other relatable targets, this assay endpoint is annotated to the neurodevelopment intended target family, where the subfamily is tubulogenesis.
This HUVEC-HDF assay was designed to detect chemical suppression of tubulogenesis, i.e. antagonism. […]

[6] = VALA_TUBIPS_Agonist_CellCount: Viability Assessment in the VALA Sciences human iPS-derived Endothelial Tubule Formation (TUBIPS) Agonism Assay (AID 2284338)
Description: VALA_TUBIPS_Agonist is a cell-based, multiplexed assay that uses human iPS-derived endothelial cells (iPSC). Measurements were taken 72 hours after chemical dosing in a 96-well plate.VALA_TUBIPS_Agonist_CellCount is the one of two assay components measured from the VALA_TUBIPS_Agonist assay. It is designed to make measurements of viability, a form of viability reporter, as detected with fluorescence intensity signals by HCS Fluorescent Imaging technology. Data from the assay component VALA_TUBIPS_Agonist_CellCount was analyzed at the endpoint, VALA_TUBIPS_Agonist_CellCount, in the positive analysis fitting direction relative to DMSO as the negative control and baseline of activity. Using a type of viability reporter, loss-of-signal activity can be used to understand viability. To generalize the intended target to other relatable targets, this assay endpoint is annotated to the cell cycle intended target family, where the subfamily is cell count.
This HUVEC-HDF assay was designed to detect chemical suppression of tubulogenesis, i.e. antagonism. To measure tubulogenesis antagonism, HUVEC cells were co-cultured with HDF cells at a 1:3 ratio for 3-days in 10 ng/ml VEGF (i.e., favorable conditions with growth factors), then changed to assay medium containing 10 ng/ml VEGF and ToxCast compounds for an additional 3-day period. […]

Cc1ccc(-c2c(Cl)nc(C#N)n2S(=O)(=O)N(C)C)cc1
outcome [1]: inactive | AC50 [2]: 50 µM (active) | AC50 [3]: 50 µM (active) | AC50 (SERPINA7 (gene 6906)): 33.1 µM (active)

OC(c1ccc(Cl)cc1)(c1cncnc1)c1ccccc1Cl (stereo unspecified)
AC50 (SERPINA7 (gene 6906)): 36.5 µM (active)

C=CC1(C)OC(=O)N(c2cc(Cl)cc(Cl)c2)C1=O (stereo unspecified)
outcome [1]: inactive | outcome [2]: inactive | outcome [3]: inactive

Fc1ccc(Oc2ccnc3cc(Cl)cc(Cl)c23)cc1
AC50 (SERPINA7 (gene 6906)): 8.16 µM (active)

CC(C)(C)c1ccc(CSc2cnn(C(C)(C)C)c(=O)c2Cl)cc1
outcome [1]: inactive | outcome [4]: inactive | AC50 [5]: 7.59 µM (active) | AC50 [6]: 50 µM (active) | AC50 [2]: 6.79 µM (active) | AC50 [3]: 0.374 µM (active)

CCOC(=O)CC(SP(=S)(OC)OC)C(=O)OCC (stereo unspecified)
outcome [1]: inactive | outcome [2]: inactive | outcome [3]: inactive

Oc1ccccc1-c1ccccc1
AC50 (SERPINA7 (gene 6906)): 28.1 µM (active)

COP(N)(=O)SC (stereo unspecified)
outcome [1]: inactive | outcome [2]: inactive | outcome [3]: inactive

CCCCNC(=O)n1c(NC(=O)OC)nc2ccccc21
outcome [2]: inactive | outcome [3]: inactive

C=CCC1=C(C)C(OC(=O)C2C(C=C(C)C)C2(C)C)CC1=O (stereo unspecified)
outcome [2]: inactive | outcome [3]: inactive

CCCCOC(=O)c1ccccc1C(=O)OCCCC
outcome [1]: inactive | outcome [2]: inactive | outcome [3]: inactive | AC50 (SERPINA7 (gene 6906)): 11.4 µM (active)

CCCN(CCC)c1c([N+](=O)[O-])cc(S(N)(=O)=O)cc1[N+](=O)[O-]
AC50 (SERPINA7 (gene 6906)): 5.43 µM (active)
